# Hits are enriched below; roughly 0.68% of the tested compounds scored in any of these assays.
# RE007 growth inh – less growth of the S. pombe RE007 Vpr strain; S. pombe RE007 Vpr strain, BacTiter-Glo ATP luminescence, 24 h; Potency, µM (doses to about 92.2 µM), usual class: inhibitors; actives 0.21% (n = 360,000); AID 651644; active means well fitted falling curve with a large enough effect; inconclusive means small, poorly fitted or top-dose-only effect; inactive means no such curve, though single readings can be large or run the other way; further: nearly all actives have a fitted effect of over 50% in size
#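 Fission yeast RE007 carrying one integrated HIV-1 vpr copy, seeded at OD 0.01 in PMG+AL medium with 23 nL pinned compound. Grown 24 h at 30 degrees; viability read by BacTiter-Glo luminescence after 5 min.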
# AMA1-RON2 inh – AMA1-RON2 (P. falciparum) interaction inhibition; Potency, µM (doses to about 58.2 µM), usual class: inhibitors; AlphaScreen AMA1-biotinylated RON2 peptide binding; actives 0.2% (n = 360,000); further: nearly all actives have a fitted effect of over 45% in size
#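 AMA1 (3D7) with his tag at 25 nM final met compounds first, then biotinylated RON2 peptide at 25 nM; detection used donor plus acceptor beads, 10 µg/mL apiece, read by AlphaScreen after 30 min at room temperature.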
# LmPK inh – blocks Leishmania mexicana pyruvate kinase activity | purified LmPK, Kinase-Glo ATP luminescence, 1 h | Potency, µM (highest dose often 57.5 µM), actives largely listed as inhibitors | AID 1721 | actives 0.37% (n = 290,000)
# Target sequence (Q27686 whole entry, looked up): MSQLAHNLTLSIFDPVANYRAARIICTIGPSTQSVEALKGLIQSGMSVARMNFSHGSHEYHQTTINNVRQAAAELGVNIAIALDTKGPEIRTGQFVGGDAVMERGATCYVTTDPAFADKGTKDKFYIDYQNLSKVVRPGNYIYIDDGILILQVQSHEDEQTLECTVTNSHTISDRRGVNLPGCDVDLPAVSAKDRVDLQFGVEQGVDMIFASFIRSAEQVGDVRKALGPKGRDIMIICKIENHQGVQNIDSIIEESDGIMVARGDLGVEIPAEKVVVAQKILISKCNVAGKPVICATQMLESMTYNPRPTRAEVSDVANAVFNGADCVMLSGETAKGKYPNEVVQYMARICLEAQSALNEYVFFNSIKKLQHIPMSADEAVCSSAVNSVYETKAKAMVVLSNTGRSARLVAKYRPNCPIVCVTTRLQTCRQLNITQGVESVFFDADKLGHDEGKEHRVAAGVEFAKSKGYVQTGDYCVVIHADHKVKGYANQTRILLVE
#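 In 50 mM imidazole pH 7.2 with 7 mM MgCl2, LmPK (0.1 nM) turned over PEP (0.5 mM) and ADP (0.1 mM) for 1 h at room temperature. Luciferase read-out of ATP.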
# TbPYK inhibitor – T. brucei pyruvate kinase inhibition; TbPYK enzyme, Kinase-Glo Plus ATP luminescence, 45 min; Potency, µM (doses to about 76.8 µM), hits mostly inhibitors; actives 0.12% (n = 410,000); further: nearly all actives have a fitted effect of over 50% in size
#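 Enzyme and substrate buffer are dispensed first and compound is pin-transferred. ADP at 130 uM final then starts the reaction, which runs 45 min at room temperature. Detection reagent is added for 10 min before luminescence is imaged.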
# A number is an active result; i = inactive; ? = inconclusive; nt = not tested or not shown; [ ] = dose if it differs, or a comment. Unless noted, the call rests on the fitted dose curve; in most records, active means well fitted curve in the direction sought with a large enough effect; inconclusive means small, poorly fitted or top-dose-only effect, or another doubt; inactive means no such curve, though single readings can be large; an effect the other way counts as inactive or inconclusive.
SMILES,RE007 growth inh,AMA1-RON2 inh,LmPK inh,TbPYK inhibitor
CCN(CC)CCOC(=O)c1ccc(Nc2c3c(nc4ccccc24)CCC3)cc1,nt,nt,nt,i
C=CCn1c(Cc2c[nH]c3ccccc23)n[nH]c1=S,i,i,i,13µM
O=C1NC[C@H](Cc2ccc(O)cc2)N(C[C@H]2CCCN2C[C@H](Cc2ccc(O)cc2)N2C[C@H](Cc3ccc(O)cc3)N(CCc3ccccc3)C(=O)C2=O)C1=O,i,32µM,nt,i
Cc1ccc(-n2c([C@@H]3C[C@H]3c3ccccc3)n[nH]c2=S)cc1,i,i,?,?
Cc1cc(Cl)ccc1OCc1n[nH]c(=S)n1C1CCCCC1,i,i,13µM,?
Cc1ccsc1/C=N/Nc1nc2ccccc2[nH]1,i,i,14µM,i
Cc1ccc(C)c(-n2c(-c3cccnc3)n[nH]c2=S)c1,i,i,i,?
CCCOCc1ccc(O)c2ncccc12,39.8µM,i,i,i
O=C1C(NS(=O)(=O)c2ccc(Br)cc2)=C(N2CCCCC2)C(=O)c2ccccc21,i,15.8µM,i,i
OCC(Br)CBr (stereo not given),i,i,nt,i
Cc1cccc(NC(=O)CSc2nc(C)c(Cc3ccccc3)c(=O)[nH]2)c1,i,i,i,i
O=C(/C=C/c1cccs1)N1CCN(c2ccc(O)cc2)CC1,i,i,16µM,i
CC(=O)C(Sc1nc(N(C)C)nc(N(C)C)n1)C(=O)Nc1ccccc1 (stereo not given),i,i,i,i
Cc1ccc(NC(=O)/C=C/c2ccco2)nc1,i,i[2.32 µM],i,i
CC1CCN(C2=C(NS(=O)(=O)c3ccc(Br)cc3)C(=O)c3ccccc3C2=O)CC1,i,12.6µM,i,i
CCOC(=O)C1CCN(C2=C(NS(=O)(=O)c3ccc(Cl)cc3)C(=O)c3ccccc3C2=O)CC1,i,13µM,i,i
Cc1ccc(-c2cn3c(=S)[nH]nc3s2)cc1,i,i,2.24µM,?
Cc1ccsc1-c1n[nH]c(=S)n1C1CCCCC1,i,i,8.91µM,3.16µM
C=CCn1c(Cc2ccccc2)n[nH]c1=S,i,i,i,?
CCOC(=O)C1CCCN(C2=C(NS(=O)(=O)c3ccc(Br)cc3)C(=O)c3ccccc3C2=O)C1 (stereo not given),i,13µM,i,i
CCCOc1ccc2cc(-c3ccccn3)c(=O)oc2c1,?,i,10µM,?
CC(C)C(O)(CC#CCN1CCCC1)c1ccccc1 (stereo not given),i,i,i,i
CC(=O)c1ccc(NC(=O)C2C3C=CC(O3)C2C(=O)O)cc1 (stereo not given),i,i,i,i
c1ccc(-c2nc(-c3ccncc3)no2)cc1,i,i,14µM,i
CC(=O)/C(N=Nc1ccc(C(=O)O)cc1[N+](=O)[O-])=C(\C)O,i,i,25µM,i
SMILES,RE007 growth inh,AMA1-RON2 inh,LmPK inh,TbPYK inhibitor
CC1CN(CCOc2ccc(F)cc2)CC(C)O1 (stereo not given),i,20µM,i,i
CCOC(=O)c1c(C)[nH]c(C2=NNC(=NC3CC3)SC2)c1C,i,i,i,7.9µM
CCCCNC(=O)c1ccc(Cn2c(=S)[nH]c3c([nH]c4ccc(OC)cc43)c2=O)cc1,i,i,i,?
CCn1cc(C(=O)NCc2ccc3c(c2)OCO3)c(=O)c2ccc(C)nc21,nt,nt,i,nt
COc1ccc(-c2n[nH]c(=S)n2C2CCCCC2)cc1,i,i,4.47µM,?
COc1cc(OC)c2c(-c3ccccc3)cc(=O)oc2c1C(CCN1CCCCC1)c1ccc(N(C)C)cc1 (stereo not given),i,25µM,i,i
CCCc1cc(=O)oc2cc(OCC(=O)NC(Cc3ccc(Cl)cc3)C(=O)O)ccc12 (stereo not given),i,i,i,i
COc1ccc(C(=O)COC(=O)c2cccs2)cc1,?,i,nt,?
CN1CCc2c(sc3c2c(=O)n(-c2ccccc2)c2nnc(SCc4ccc(F)cc4)n32)C1,i,i,nt,i
Cc1ccccc1-n1c(-c2ccncc2)n[nH]c1=S,i,i,32µM,?
COC(=O)c1cc2c(cc1[N+](=O)[O-])OCO2,i,i,i,i
Cc1cccc(-n2c(-c3ccncc3)n[nH]c2=S)c1C,i,i,?,?
COc1ccc(C(CCN2CCCCC2)c2c(OC)cc(OC)c3c(-c4ccccc4)cc(=O)oc23)cc1 (stereo not given),i,i,i,i
Fc1ccc(-c2cn3cc(Cc4ccccc4Cl)sc3n2)cc1,nt,nt,nt,i
C(=N\Nc1nc2ccccc2[nH]1)/c1cccs1,i,i,14µM,i
Cc1c(Cl)cccc1-n1c(-c2cccnc2)n[nH]c1=S,i,i,?,7.1µM
COc1cc(OC)c2c(-c3ccccc3)cc(=O)oc2c1C(CCN1CCCCC1)c1ccc2c(c1)OCO2 (stereo not given),i,i,i,i
Cc1[nH]n(-c2ccc([N+](=O)[O-])cc2)c(=O)c1C=NCCN1CCN(C(=O)c2ccc(Br)cc2)CC1,7.1µM,i,i,i
COc1ccc(OC)c2sc(NC(=O)C3CC3)nc12,i,i,i,i
Cc1cc(Cl)ccc1-n1c(-c2cccnc2)n[nH]c1=S,i,i,8.9µM,14µM
O=C(/C=C/c1ccco1)Nc1ccccn1,i,i,14µM,i
C=C(C)CSC1=C(C#N)C(c2ccccc2Cl)CC(=O)N1 (stereo not given),i,i,i,13µM
Cc1ccccc1OCc1n[nH]c(=S)n1-c1cccc(Cl)c1,i,i,i,?
c1coc(-c2nc(-c3ccncc3)no2)c1,i,i,22µM,i
CC1=C/C(=C(/c2cc(C)c(O)c(Br)c2)c2ccccc2S(=O)(=O)O)C=C(Br)C1=O,?,?,20µM,?
SMILES,RE007 growth inh,AMA1-RON2 inh,LmPK inh,TbPYK inhibitor
O=C1C(NS(=O)(=O)c2ccccc2)=C(N2CCN(c3ccc(F)cc3)CC2)C(=O)c2ccccc21,i,17.8µM,i,i
CCN(CC)c1ccc(Nc2nc(N3CCOCC3)c3ccccc3n2)cc1,i,23.8µM,i,?
CCn1c(=O)c(CCC(=O)NCCN2CCOCC2)c(C)c2c(C)nn(-c3cccc(C)c3)c21,i,i,i,i
CN(C)c1ccc(C=C2C=Cc3ccccc32)cc1,i,?,nt,i
Cc1[nH]n(-c2ccc([N+](=O)[O-])cc2)c(=O)c1C=NCCc1c[nH]c2ccccc12,?,i,i,i
COc1ccc2nc(SCc3cccnc3)c(C#N)cc2c1,i,i,i,i
CN(C1=C(N2CCCCC2)C(=O)c2ccccc2C1=O)c1ccccc1,i,9.47µM,?,i
Cc1c2cc(O)c(=O)cc-2oc2cc(O)c(O)cc12,?,nt,?,i
S=c1[nH]nc(-c2cccnc2)n1Cc1ccccc1,i,i,?,?
S=c1[nH]nc(-c2ccccc2)n1C1C=CCCC1 (stereo not given),i,i,2.51µM,8.91µM
COc1ccc(OC)c(NC2c3ccccc3C(=O)N2Cc2ccc3c(c2)OCO3)c1 (stereo not given),i,16µM,i,?
Fc1ccccc1SCc1nnc(-c2ccccc2Br)o1,i,i,i,32µM
CC1NC(=O)NC1CCCCCC(=O)Nc1ccc(F)c(Cl)c1 (stereo not given),i,?,i,i
C=CCn1c(-c2cccc3ccccc23)n[nH]c1=S,i[3.69 µM],i,8.9µM,nt

# Compound activity from PubChem.
